These results are taken from PubChem BioAssay.

For experiment [1], the system named is Wnt5a (protein binding on small-molecule microarray). Description: Wnt5a binders on small-molecule microarray, primary screen, biophysical, 635/667 nm fluorescence (AID 1142).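 Note: fluorescence read at 667 nm with signal to noise per printed feature.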 As to conditions: 635 nm fluorescence, higher = more signal.
Experiment [2] can be described thus: cell viability in Huh7 cells, primary screen, cytotoxicity control for HCV replication inhibitor project, CellTiter-Glo luminescence, basal, 48 h (AID 1143).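 Note: Huh7 hepatoma cells carrying a hepatitis C replication reporter with no stimulus; test concentration not given here.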 As to conditions: Huh7 HCV replicon, higher = more signal, called active from +8 up or from −8 down.
Experiment [3] in a line: CREB reporter modulators without forskolin, primary screen, cell-based, PC12, CRE-LacZ reporter, unstimulated (AID 1145). As to conditions: no forskolin, luminescence, 4.5 h, higher = more signal, called active from +8 up or from −8 down.
Experiment [4] can be described thus: CREB reporter modulators under forskolin, primary screen, cell-based, PC12, CRE-LacZ reporter, forskolin-stimulated (AID 1146).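 Note: PC12 cells with 6xCRE LacZ reporter stimulated by forskolin 10 µM; beta-galactosidase reporter signal reflecting CREB driven transcription.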 As to conditions: luminescence, 4.5 h, higher = more signal, called active from +8 up or from −8 down.
In experiment [5] the target is Streptavidin (Streptomyces avidinii) (UniProt P22629). Briefly: streptavidin binders on small-molecule microarray, primary screen, artefact control for SMM compound annotation, biophysical, 635/667 nm fluorescence (AID 1147).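 Note: signal reflects streptavidin binding to arrayed compounds as a control protein.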 As to conditions: streptavidin binding, higher = more signal.
Sequence of Streptavidin (Streptomyces avidinii) (P22629 whole entry, looked up): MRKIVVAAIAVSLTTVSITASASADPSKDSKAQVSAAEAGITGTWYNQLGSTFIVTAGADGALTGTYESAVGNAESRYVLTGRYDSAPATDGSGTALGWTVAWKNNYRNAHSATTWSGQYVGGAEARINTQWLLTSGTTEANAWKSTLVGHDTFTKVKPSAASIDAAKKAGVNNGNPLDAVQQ
Experiment [6] can be described thus: small-molecule binders of probe aInhba, primary screen, biochemical, small-molecule microarray, 635/667 nm fluorescence (AID 1148).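 Note: score merges 667nm spot fluorescence with signal-to-noise for antibody binding to printed compounds.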 As to conditions: higher = more signal.
Experiment [7] deals with Torsin-1A (Homo sapiens) (UniProt O14656). Description: torsin A binders from cell lysate, primary screen, small-molecule microarray, wild-type, 635/667 nm (AID 1149). As to conditions: COS7 hTOR1A-WT lysate, 635 nm fluorescence, higher = more signal.
Sequence of Torsin-1A (Homo sapiens) (O14656 whole entry, looked up): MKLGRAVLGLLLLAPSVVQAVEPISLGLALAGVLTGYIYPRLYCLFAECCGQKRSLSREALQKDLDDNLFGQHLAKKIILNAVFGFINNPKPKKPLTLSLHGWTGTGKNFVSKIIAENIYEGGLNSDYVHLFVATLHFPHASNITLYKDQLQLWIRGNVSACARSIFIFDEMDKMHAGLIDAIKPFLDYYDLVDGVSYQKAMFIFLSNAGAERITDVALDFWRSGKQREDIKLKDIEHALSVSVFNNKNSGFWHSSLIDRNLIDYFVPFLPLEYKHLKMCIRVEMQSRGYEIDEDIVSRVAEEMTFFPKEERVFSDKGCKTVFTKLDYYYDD
For experiment [8] the target is unchanged. Briefly: small-molecule binders of mutant TOR1A in lysate, primary screen, cell lysate, small-molecule microarray, COS7 lysate, 635/667 nm fluorescence (AID 1150).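 Note: score pools 667 nm emission and signal to noise measuring lysate protein binding.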 As to conditions: COS7 hTOR1A mutant lysate, 635 nm fluorescence, higher = more signal.
In experiment [9] the test system is Sonic hedgehog protein (Shh). Briefly: small-molecule binders of Shh protein, primary screen, biochemical, small-molecule microarray, 635/667 nm fluorescence (AID 1151).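 Note: Shh protein binding to compounds spotted on small-molecule microarray slides; score combines spot fluorescence intensity with signal-to-noise across triplicate slides.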 As to conditions: small-molecule microarray binding, 635 nm fluorescence; higher = more signal.
The nature of experiment [10]: E. coli DRC41 culture turbidity changes, primary screen, E. coli filamentation inducer project, strain DRC41, OD650, 48 h (AID 1152).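 Note: E. coli MC1000 strain DRC41 lacking acrAB efflux pump and sulA.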 As to conditions: E. coli DRC41 (acrAB sulA), higher = more signal, called active from +8 up or from −8 down.
Experiment [11] is described as follows: small-molecule binders of probe aLefty1, primary screen, biochemical, small-molecule microarray, 635/667 nm fluorescence (AID 1153).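 Note: score merges spot fluorescence with signal-to-noise ratio from the scanned slide images.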 As to conditions: higher = more signal.
Experiment [12] in a line: PSAC antagonists in infected red cells, primary screen, cell-based, P. falciparum Indochina, OD700, 1 h (AID 1154). As to conditions: P. falciparum Indochina infected RBC osmotic lysis, higher = more signal, called active from +8 up or from −8 down.
The nature of experiment [13]: PSAC antagonists in infected red cells, primary screen, cell-based, P. falciparum Indochina, OD700, 2 h (AID 1155).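 Note: lysis reports solute entry through the parasite surface anion channel PSAC; channel blockers reduce lysis of infected cells.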 As to conditions: P. falciparum Indochina infected erythrocytes, osmotic lysis OD700; higher = more signal, called active from +8 up or from −8 down.
Experiment [14] in a line: osmotic lysis modulators in infected erythrocytes, primary screen, PSAC antagonist project, cell-based, P. falciparum Indochina, OD700, 3 h (AID 1156). As to conditions: higher = more signal, called active from +8 up or from −8 down.
A short description of experiment [15]: PSAC antagonists in infected red cells, primary screen, cell-based, P. falciparum Indochina, OD700, 18 h (AID 1157). As to conditions: P. falciparum Indochina infected erythrocytes, osmotic lysis OD700, 18 h; higher = more signal, called active from +8 up or from −8 down.
A short description of experiment [16]: modulators of S6 phosphorylation in cells, primary screen, cell-based, A549, cytoblot, luminescence, serum-stimulated (AID 1158).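 Note: serum-stimulated A549 lung adenocarcinoma cells; signal is phosphorylated S6 detected by cytoblot immunostaining with HRP secondary.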 As to conditions: A549 phospho-S6 cytoblot, 5 h, higher = more signal.
The target in experiment [17] is NADPH oxidase 2 (Homo sapiens) (UniProt P04839). Description: NOX2-dependent H2O2 signal modulators, primary screen, NOX inhibitor project, cell-based, HEK293-NOX2, PMA-stimulated, Amplex Red fluorescence (AID 1159). Note: test concentration not given here. As to conditions: 45 min, higher = more signal, called active from +8 up or from −8 down.
Sequence of NADPH oxidase 2 (Homo sapiens) (P04839 whole entry, looked up): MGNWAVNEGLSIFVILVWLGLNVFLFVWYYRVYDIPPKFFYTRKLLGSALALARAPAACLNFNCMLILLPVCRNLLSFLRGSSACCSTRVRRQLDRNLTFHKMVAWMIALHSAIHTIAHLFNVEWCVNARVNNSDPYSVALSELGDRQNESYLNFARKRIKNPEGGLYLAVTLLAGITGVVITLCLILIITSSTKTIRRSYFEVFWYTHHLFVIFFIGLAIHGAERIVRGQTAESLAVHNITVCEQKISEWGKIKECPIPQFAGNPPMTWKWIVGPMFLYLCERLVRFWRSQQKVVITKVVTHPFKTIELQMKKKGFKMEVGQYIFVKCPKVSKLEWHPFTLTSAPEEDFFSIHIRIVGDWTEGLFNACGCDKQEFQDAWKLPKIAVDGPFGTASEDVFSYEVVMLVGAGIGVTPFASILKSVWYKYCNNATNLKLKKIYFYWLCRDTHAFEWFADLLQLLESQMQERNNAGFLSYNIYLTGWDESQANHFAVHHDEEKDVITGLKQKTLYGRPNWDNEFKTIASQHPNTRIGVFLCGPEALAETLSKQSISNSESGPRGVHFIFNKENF
Experiment [18] addresses NADPH oxidase 4 (Homo sapiens) (UniProt Q9NPH5). Briefly: NOX4-dependent H2O2 signal modulators, primary screen, NOX inhibitor project, cell-based, HEK293-NOX4, tetracycline-induced, Amplex Red fluorescence (AID 1160). As to conditions: 45 min, higher = more signal, called active from +8 up or from −8 down.
Experiment [19] has as its target NADPH oxidase 5 (Homo sapiens) (UniProt Q96PH1). Description: NOX5-dependent H2O2 signal modulators, primary screen, NOX inhibitor project, cell-based, HEK293-NOX5, Amplex Red fluorescence (AID 1161). As to conditions: HEK293-NOX5, ionomycin, 45 min, higher = more signal.
Experiment [20] is described as follows: A549 cell viability effects, profiling panel, calcein-AM fluorescence, 48 h, basal (AID 1162). Note: test concentration not given here. As to conditions: higher = more signal.

The source made the active and inactive calls.

Sequence of NADPH oxidase 5 (Homo sapiens) (Q96PH1 whole entry, looked up): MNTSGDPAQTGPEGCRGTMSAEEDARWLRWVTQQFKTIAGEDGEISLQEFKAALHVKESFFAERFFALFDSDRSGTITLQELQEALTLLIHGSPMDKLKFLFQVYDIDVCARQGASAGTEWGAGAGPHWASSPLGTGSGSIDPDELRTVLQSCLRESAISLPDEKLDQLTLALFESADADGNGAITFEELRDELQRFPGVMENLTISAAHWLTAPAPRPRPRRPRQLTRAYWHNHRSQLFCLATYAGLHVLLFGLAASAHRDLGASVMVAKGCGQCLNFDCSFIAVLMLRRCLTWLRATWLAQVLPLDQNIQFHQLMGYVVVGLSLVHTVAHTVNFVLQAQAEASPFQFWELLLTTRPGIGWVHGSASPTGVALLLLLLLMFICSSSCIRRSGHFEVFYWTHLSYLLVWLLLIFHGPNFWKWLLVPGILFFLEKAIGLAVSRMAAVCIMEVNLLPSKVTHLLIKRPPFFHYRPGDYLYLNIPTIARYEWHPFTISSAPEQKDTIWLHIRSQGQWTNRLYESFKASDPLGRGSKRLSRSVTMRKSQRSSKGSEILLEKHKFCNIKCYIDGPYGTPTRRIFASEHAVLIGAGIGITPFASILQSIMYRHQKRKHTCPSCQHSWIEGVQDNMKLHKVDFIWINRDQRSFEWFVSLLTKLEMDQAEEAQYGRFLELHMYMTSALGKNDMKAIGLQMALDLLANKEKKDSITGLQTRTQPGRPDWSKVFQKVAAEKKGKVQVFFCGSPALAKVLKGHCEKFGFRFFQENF
Sequence of NADPH oxidase 4 (Homo sapiens) (Q9NPH5 whole entry, looked up): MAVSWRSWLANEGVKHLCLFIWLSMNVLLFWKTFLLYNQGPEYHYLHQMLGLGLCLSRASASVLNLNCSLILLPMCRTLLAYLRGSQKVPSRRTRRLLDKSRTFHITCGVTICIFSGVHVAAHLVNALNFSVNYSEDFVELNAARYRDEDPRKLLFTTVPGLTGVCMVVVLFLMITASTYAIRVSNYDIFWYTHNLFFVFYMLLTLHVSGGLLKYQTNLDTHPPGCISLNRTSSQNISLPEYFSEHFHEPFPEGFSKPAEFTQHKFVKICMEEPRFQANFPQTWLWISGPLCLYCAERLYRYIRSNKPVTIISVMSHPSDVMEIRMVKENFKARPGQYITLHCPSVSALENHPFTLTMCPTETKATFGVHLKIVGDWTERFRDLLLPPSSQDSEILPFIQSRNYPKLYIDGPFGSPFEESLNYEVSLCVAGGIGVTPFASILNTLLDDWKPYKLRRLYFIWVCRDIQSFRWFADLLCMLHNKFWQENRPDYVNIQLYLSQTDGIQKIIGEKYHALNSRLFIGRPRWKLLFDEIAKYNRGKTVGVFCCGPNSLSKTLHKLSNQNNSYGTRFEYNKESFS

For the molecule `O=C(N1CCCCC1)[C@@]1(Cc2ccccc2)N=C(c2ccc(OCCCO)cc2)O[C@H]1c1ccccc1`, the composite z-score in [1] was 0.578; in experiment [5], 1.13; in [6] it was 0.749; with Torsin-1A (Homo sapiens) [7] it was 0.599; in the experiment with Torsin-1A (Homo sapiens) [8], 1.42; in experiment [9], -0.401. In [11], this molecule yielded a composite z-score of 1.17. The z-score in [2] was -5.07 (inactive); in experiment [3], 0.414 (inactive); in experiment [4] it was -1.06 (inactive); in experiment [10], 0.696 (inactive); in [12], 14.3 (active); in experiment [13], 2.37 (inactive). Moreover, the z-score is 2.82 (inactive) in experiment [14]; -0.657 (inactive) in experiment [15]; 0.845 in experiment [16]; -2.63 (inactive) in [17]; 0.489 (inactive) in experiment [18]; -0.326 in experiment [19]. The z-score in [20] was -1.51.
With `CCOC(=O)C[C@H]1[C@H](OC(=O)c2ccc(-c3ccccc3)cc2)[C@@H](NC(=O)C2CCCCC2)c2cc(OCCCO)ccc2N1C(=O)c1ccc2ccccc2n1`, the composite z-score in experiment [1] is 0.0447; in experiment [5] it was 0.391; in experiment [6] it was 0.0582; with Torsin-1A (Homo sapiens) [7], 0.688; with Torsin-1A (Homo sapiens) [8] it was 0.525; in experiment [9], 0.21. Moreover, the composite z-score in [11] worked out at 0.0278. The z-score in [2] is -0.0226 (inactive); in experiment [3], 3.51 (inactive); in [4], -0.876 (inactive); in experiment [10], 2.69 (inactive); in [12], 1.45 (inactive); in experiment [13], -0.755 (inactive). The z-score in experiment [14] is -0.0072 (inactive); in experiment [15], -1.16 (inactive); in experiment [16], 1.5; in [17], 1.13 (inactive); in [18], 1.3 (inactive); in [19] it was 1.94. For the same molecule, the z-score in [20] is 1.23.
With `CC(=O)OC(C/C=C\B1OC(C)(C)C(C)(C)O1)c1ccccc1` (stereo not given), the composite z-score was -0.115 in experiment [1]; -0.748 in experiment [5]; -0.284 in experiment [6]; -0.611 with Torsin-1A (Homo sapiens) [7]; 0.301 with Torsin-1A (Homo sapiens) [8]; -0.236 in experiment [9]. Besides, in experiment [11], the composite z-score was -0.147. Moreover, the z-score in [2] was -3.4 (inactive); in experiment [3], 3.04 (inactive); in experiment [4], -2.27 (inactive); in experiment [10], -2.2 (inactive); in experiment [12] it was 0.344 (inactive); in experiment [13], -0.832 (inactive). Further, the z-score in experiment [14] was -0.628 (inactive); in experiment [15], -1.04 (inactive); in [16], 3.07; in experiment [17] it was -0.889 (inactive); in [18], 0.478 (inactive); in experiment [19] it was -2.94. For the same molecule, in experiment [20], the z-score is 2.43.
As to `CC(C)NC(=O)[C@@H]1c2ccccc2C(=O)N(Cc2cc(F)cc(C(F)(F)F)c2)[C@H]1c1ccc(CO)cc1`, the composite z-score was -0.0581 in [1]; -0.95 in experiment [5]; -0.329 in experiment [6]; -0.479 with Torsin-1A (Homo sapiens) [7]; -0.0988 with Torsin-1A (Homo sapiens) [8]; -0.72 in experiment [9]. This molecule also yielded a composite z-score in experiment [11] of -0.113. The z-score in [2] is 0.142 (inactive); in experiment [3] it was -0.529 (inactive); in experiment [4] it was -1.08 (inactive); in experiment [10], 1.39 (inactive); in [12], 2.06 (inactive); in [13], 0.391 (inactive). Moreover, the z-score in experiment [14] was 1.47 (inactive); in experiment [15], 0.178 (inactive); in [16], 0.161; in experiment [17] it was 0.146 (inactive); in experiment [18], 1.08 (inactive); in experiment [19], 0.949. The z-score in experiment [20] was 1.48.
